# This is one part of a sample in which hits are shown more often than they occur.
# CHX counter: counter-screen for Shiga toxin inhibitors: cycloheximide protein synthesis inhibition; cell reporter, cycloheximide protein synthesis inhibition counterscreen; max response, %; hit rate 12% among 300,000; AID 2314; in the data active = max response mostly above about 13%, no sharp cut-off; inactive = mostly below about 14%; note: read at 38.3 µM for the half of the compounds with a filed dose; 0% is about no effect
# AmpC inh detg: blocks E. coli AmpC beta-lactamase in detergent assay; Potency, µM (series often up to 114 µM), for the others: at the highest dose activity change, negative = inhibition, most hits filed as inhibitors; hit rate 0.041% among 370,000; AmpC hydrolysis of nitrocefin, absorbance 480 nm, 0.01% Triton; P00811; AID 485294;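 note: potency is the fitted concentration of half-maximal effect; 0% = no-compound wells and -100% = no-enzyme wells; nearly all actives have a fitted effect of over 25% in size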
# Target sequence (P00811 whole entry, looked up): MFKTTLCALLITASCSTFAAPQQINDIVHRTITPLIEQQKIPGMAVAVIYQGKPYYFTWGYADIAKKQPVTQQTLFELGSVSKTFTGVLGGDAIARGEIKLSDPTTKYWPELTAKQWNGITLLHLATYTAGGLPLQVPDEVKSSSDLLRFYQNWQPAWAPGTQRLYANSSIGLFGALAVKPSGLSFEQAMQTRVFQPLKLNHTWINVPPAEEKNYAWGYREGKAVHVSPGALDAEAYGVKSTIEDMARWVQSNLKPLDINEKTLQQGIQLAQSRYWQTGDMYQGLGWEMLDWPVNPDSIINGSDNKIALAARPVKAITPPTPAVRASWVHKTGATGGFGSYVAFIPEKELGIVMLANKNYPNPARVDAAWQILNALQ
#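 AmpC (5.3 nM in the dispensed reagent) in 20 mM phosphate pH 7.0 with 0.01% (detergent screen) or 0.0001% Triton X-100 was preincubated with compounds for 15 min at room temperature. Nitrocefin was then added from an 800 uM solution, and hydrolysis was followed at 480 nm.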
# Shiga toxin inh: Shiga toxin inhibition. AID 2315. hit rate 9.2% among 290,000. inhibition, % at 38.7 µM. Vero cells, Shiga toxin protein synthesis inhibition reporter; in the data active = inhibition mostly above about 28%, no sharp cut-off; inactive = mostly below about 43%; note: 0% is about no effect
# NS1 inh: inhibitors of influenza NS1 protein function; hit rate 0.4% among 270,000; AID 2326; Potency, µM (doses to about 46.1 µM), for the others: top-dose activity, positive = more growth; calls by dose curve; note: potency is the fitted concentration of half-maximal effect; actives are rising curves; nearly all actives have a fitted effect of over 50% in size
#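 In this qHTS, NS1 from influenza A is expressed in budding yeast, where it slows growth. Cells are switched from glucose to 2% galactose medium (pH 6.0, -URA), treated with compound, and growth recovery is read at OD600.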
# AmpC inh no detg: AmpC beta-lactamase inhibition without detergent; AmpC nitrocefin hydrolysis, absorbance 480 nm, 0.0001% Triton; Potency, µM (highest dose often 57.1 µM), inactives show at the highest dose activity change, negative = inhibition, hits mostly inhibitors; hit rate 0.52% among 330,000;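 note: potency is the fitted concentration of half-maximal effect; plate controls were no compound for no effect and no enzyme for full effect; nearly all actives have a fitted effect of over 20% in size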
#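 AmpC (5.3 nM in the dispensed reagent) in 20 mM phosphate pH 7.0 with 0.01% (detergent screen) or 0.0001% Triton X-100 was preincubated with compounds for 15 min at room temperature. Nitrocefin was then added from an 800 uM solution, and hydrolysis was followed at 480 nm.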
# Numbers without * were called inactive; ? = inconclusive; . = no result shown; + = active, no number. Unless noted, calls come from the whole dose curve; as a rule, active = well fitted curve in the direction sought with a large enough effect; inconclusive = small, poorly fitted or top-dose-only effect, or another doubt; inactive = no such curve, though single readings can be large; an effect the other way counts as inactive or inconclusive.
SMILES,CHX counter,AmpC inh detg,Shiga toxin inh,NS1 inh,AmpC inh no detg
O=C(NCC(c1cccs1)S(=O)(=O)c1cccs1)c1ccc(Cl)cc1 (stereo unspecified),.,-1%,.,.,.
COc1ccc(/C=N/NC(=O)c2cccc(Br)c2)cc1CSc1ccccn1,15,-1%,29,-5%,-17%
CCSCC1COC(c2cccn2Cc2ccc(C)cc2)=N1 (stereo unspecified),39*,?,91,-11%,-18%
CCSc1nnc2c(n1)OC(c1ccc(C)s1)Nc1ccccc1-2 (stereo unspecified),.,1%,.,.,.
COc1ccc(Br)c(-c2nc(CS(=O)(=O)c3ccc(F)cc3)no2)c1,20*,-10%,37*,0%,-20%
Cc1cccc(NC(=S)NC(=O)CCc2ccccc2)c1C,18*,-11%,22,-1%,-27%
Cc1cc(NC(=O)C(C)SCC(=O)N(C)Cc2ccccc2F)no1 (stereo unspecified),.,-13%,.,.,-23%
Cc1nn(CCC(=O)Nc2cc(F)ccc2F)c(=O)c2nn(-c3ccccc3)c(C)c12,.,23%,.,.,.
Cc1ccc(C)c(N2CCN(C(=O)Cn3c(C)c4cnn(-c5ccccc5)c(=O)c4c3C)CC2)c1,.,-8%,.,.,.
C/C(=N\Nc1nc(-c2ccccn2)nc2ccccc12)c1ccc(F)cc1,-2,?,2,6%,-9%
COc1ccc(N2CC(c3nc(-c4ccccc4C)no3)CC2=O)cc1Cl (stereo unspecified),.,20%,.,.,.
CCOc1ccc(-c2ncncc2-c2ccc(OC)c(OC)c2)c(O)c1,1,-14%,-4,-5%,4%
COC(=O)[C@H](Cc1ccccc1)NC(=O)Cn1cnc2c(NCc3ccccc3)ncnc21,.,.,.,.,0%
COC(=O)c1sccc1NC(=O)CC1C(=O)NCCN1C(=O)c1ccccc1 (stereo unspecified),13*,2%,-10,1%,-1%
Fc1ccc(N/N=C2/CCSc3sccc32)c(F)c1,15*,-11%,28*,-3%,-38%
CCOC(=O)C1(CCCc2ccccc2)CCN(C(=O)c2cncs2)CC1,-3,6%,11,-7%,138%
Cc1ccc(N/N=C(\Cc2nc3ccccc3[nH]2)c2ccccc2)cc1,35*,-8%,48*,21%,-28%
COc1ccc(/C=C/C(=O)NCC2COc3ccccc3O2)cc1OC (stereo unspecified),8,5%,12,-32%,52%
COc1cccc(Nc2ccc(C(=O)O)cc2N)c1,62*,-8%,74*,6%,0%
N/C(=N\OC(=O)c1ccccc1)c1ccccn1,-8,-1%,-20,-1%,6%
O=C(CNc1ccccc1)N/N=C/c1ccc2c(c1)OCCO2,34*,-14%,48*,3%,-28%
Cc1nc(N2CCCC2)c2c(C(=O)Nc3cccc(C)c3C)c(C)oc2n1,.,7%,.,.,.
O=C(CSc1cn(CCNC(=O)c2ccccc2F)c2ccccc12)Nc1ccc2c(c1)OCCO2,.,-1%,.,.,.
Cc1cc(CN2CCCC(C(=O)Nc3ccc(-c4nc5ccccc5[nH]4)cc3)C2)n[nH]1 (stereo unspecified),29*,-7%,42,7%,-13%
O=S(=O)(c1ccc(Br)s1)N1CCN(c2ccnc3cc(Cl)ccc23)CC1,15*,-4%,25,-32%,-3%
SMILES,CHX counter,AmpC inh detg,Shiga toxin inh,NS1 inh,AmpC inh no detg
COc1ccc(N2CCN(C(=O)c3cnn(-c4ccc(OC)cc4)c3C3CCN(C(=O)OC(C)(C)C)CC3)CC2)cc1,.,22%,.,.,.
Cc1[nH]c2ccccc2c1C(=O)/C=C/c1ccccc1Cl,40*,-14%,81*,1%,-11%
COC(=O)c1ccc(OCC(=O)c2cccc(OC)c2)cc1,43*,8%,65*,24%,-19%
CC1CCCN(CCC(=O)c2ccc(Br)cc2)C1 (stereo unspecified),10,-7%,-8,-81%,-24%
O=C(Nc1cccnc1)c1ccc(CSc2ccccc2)cc1,41*,2%,73*,.,-19%
O=C(NCC(=O)N1CC(O)CC1C(=O)N1CC(O)CC1C(=O)OCc1ccccc1)OCc1ccccc1 (stereo unspecified),20,-1%,88*,.,20%
O=C(Nc1ccccc1F)c1ccc(C(=O)c2ccccc2)cc1,29*,4%,75*,-7%,-30%
CCc1cc(CNC(=O)CCc2nnc(CCCc3ccccc3)o2)on1,58*,-2%,79*,-2%,32%
COc1ncnc2c1cnn2-c1ccccc1,37*,-2%,81*,-27%,.
Cc1ccc(N/C=C/c2onc(C)c2[N+](=O)[O-])cc1,74*,-8%,117*,-11%,-6%
c1ccc(-c2cc(-c3ccc(N4CCOCC4)cc3)nc3ccccc23)cc1,14*,?,-9,6%,77%
CN(C)C(Cc1ccccc1)C(=O)c1ccccc1 (stereo unspecified),33*,-10%,65*,-16%,-23%
CCN(CC)c1ccc(CNCc2cccs2)cc1,20*,-7%,59,3%,-17%
O=S(=O)(/N=C(/NC(=S)Nc1ccccc1)c1ccccc1)c1ccc(Cl)cc1,41*,-2%,101*,-16%,-43%
O=C(Nc1ccc2c(c1)OCCO2)c1ccccc1,42*,6%,69*,-53%,-16%
O=C(c1ccc2c3n(nc2c1)-c1ccccc1CO3)N1CCCCC1,29*,1%,80*,-12%,33%
O=C(NCC1CCCO1)c1cc2ccccc2o1 (stereo unspecified),24*,2%,24,2%,-7%
Cc1ccccc1NC(=O)c1sc(NC(=O)C2CC2)nc1C,11*,-15%,21,14%,-38%
O=C(NNC(=O)c1ccccc1O)c1ccc(Br)cc1,44*,?,.,13%,-27%
O=C(N/N=C1/CCCc2ccccc21)C(c1ccccc1)c1ccccc1,1,-5%,61*,3%,-37%
O/N=C/c1ccccc1Oc1ccc(Cl)cc1,-1,-6%,3,-45%,-33%
O=C(Cn1cc(C(=O)c2ccco2)c2ccccc21)NCc1ccco1,18,2%,20,-4%,-13%
O=C(/C=C/c1ccc(Cl)cc1Cl)N1CCc2ccccc21,32*,-10%,61*,5%,-20%
O=C(O)CSc1nnc(NC(=O)CN2CCOCC2)s1,1,0%,-8,6%,0%
CCOC(=O)Cn1nc2sc3ccccc3n2c(=O)c1=O,1,5%,-11,-1%,-24%
COc1ccc(Nc2ncnc3c2cnn3-c2ccccc2)cc1OC,0,?,11,-6%,-13%
CCOc1ccc(C(=O)NCC2CCCO2)cc1 (stereo unspecified),38*,?,117*,?,8%
CSc1ncccc1C(=O)Nc1ccncc1,4,-2%,23,9%,5%
O=C(CSc1nnc(CNC(=O)c2cccs2)o1)Nc1ccc(F)cc1F,1,?,-11,-2%,-18%
CCSc1nc2c([nH]c3ccccc32)c(=O)n1-c1ccc(OC)cc1,.,6%,.,.,.

# Bioassay records deposited in PubChem BioAssay by National Center for Advancing Translational Sciences (NCATS).
